{"source": "PubChem BioAssay (NCI)", "experiment_in_all_cases": "NCI-60 one-dose screen, 48 h (100 = growth as untreated, 0 = no growth, -100 = all killed)", "settings_in_all_cases": "10 µM unless noted", "key": {"SK-MEL-2 melanoma": {"tested_on": "SK-MEL-2 melanoma"}, "SN12C renal": {"tested_on": "SN12C renal"}, "UO-31 renal": {"tested_on": "UO-31 renal"}, "TK-10 renal": {"tested_on": "TK-10 renal"}, "ACHN renal": {"tested_on": "ACHN renal"}, "CAKI-1 renal": {"tested_on": "CAKI-1 renal"}, "A498 renal": {"tested_on": "A498 renal"}, "CCRF-CEM leukemia": {"tested_on": "CCRF-CEM leukemia"}, "MOLT-4 leukemia": {"tested_on": "MOLT-4 leukemia"}, "EKVX NSCLC": {"tested_on": "EKVX NSCLC"}}, "note": "This is part of a sample that, as a whole, favours compounds with a hit. Of some 83,000 tested, about 20% had one in any assay.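 Cells were grown in 96-well plates and exposed to the test compound at a single concentration for 48 hours; results are reported as percent growth, with values below 10 considered active.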 Unmarked numbers belong to inactive results. Activity calls are given as the source filed them.", "data": [{"smiles": "O=C1C(=O)/C(=C/c2ccccc2)CCCCCC/C1=C/c1ccccc1", "values": [{"measurement": "growth", "setting": "SK-MEL-2 melanoma", "result": 105, "unit": "%"}, {"measurement": "growth", "setting": "SN12C renal", "result": 79.8, "unit": "%"}, {"measurement": "growth", "setting": "UO-31 renal", "result": 30.9, "unit": "%"}, {"measurement": "growth", "setting": "TK-10 renal", "result": 115, "unit": "%"}, {"measurement": "growth", "setting": "ACHN renal", "result": 88.5, "unit": "%"}, {"measurement": "growth", "setting": "CAKI-1 renal", "result": 82.1, "unit": "%"}, {"measurement": "growth", "setting": "A498 renal", "result": 78.6, "unit": "%"}, {"measurement": "growth", "setting": "CCRF-CEM leukemia", "result": "4.29% (active)"}, {"measurement": "growth", "setting": "MOLT-4 leukemia", "result": 10.2, "unit": "%"}]}, {"smiles": "CC(C)N(Cc1ccccc1)c1c(Cl)ssc1=O", "values": [{"measurement": "growth", "setting": "SK-MEL-2 melanoma", "result": 93.7, "unit": "%"}, {"measurement": "growth", "setting": "EKVX NSCLC", "result": 100, "unit": "%"}, {"measurement": "growth", "setting": "SN12C renal", "result": 99.7, "unit": "%"}, {"measurement": "growth", "setting": "TK-10 renal", "result": 124, "unit": "%"}, {"measurement": "growth", "setting": "CAKI-1 renal", "result": 113, "unit": "%"}, {"measurement": "growth", "setting": "A498 renal", "result": 109, "unit": "%"}, {"measurement": "growth", "setting": "MOLT-4 leukemia", "result": 121, "unit": "%"}]}, {"smiles": "CCc1nn2c(-c3ccc(Cl)cc3C)c(-c3cc(OC)c(OC)c(OC)c3)nc2s1", "values": [{"measurement": "growth", "setting": "SK-MEL-2 melanoma", "result": 69.6, "unit": "%"}, {"measurement": "growth", "setting": "SN12C renal", "result": 80.2, "unit": "%"}, {"measurement": "growth", "setting": "UO-31 renal", "result": 47.1, "unit": "%"}, {"measurement": "growth", "setting": "TK-10 renal", "result": 77.2, "unit": "%"}, {"measurement": "growth", "setting": "ACHN renal", "result": 76.7, "unit": "%"}, {"measurement": "growth", "setting": "CAKI-1 renal", "result": 55.2, "unit": "%"}, {"measurement": "growth", "setting": "A498 renal", "result": 74.5, "unit": "%"}, {"measurement": "growth", "setting": "CCRF-CEM leukemia", "result": 85.1, "unit": "%"}, {"measurement": "growth", "setting": "MOLT-4 leukemia", "result": 71, "unit": "%"}]}, {"smiles": "N#Cc1c(NC(=O)c2ccco2)[n+]([O-])c2cc(Cl)c(Cl)cc2[n+]1[O-]", "values": [{"measurement": "growth", "setting": "SK-MEL-2 melanoma", "result": 89.9, "unit": "%"}, {"measurement": "growth", "setting": "EKVX NSCLC", "result": 82.4, "unit": "%"}, {"measurement": "growth", "setting": "SN12C renal", "result": 94.1, "unit": "%"}, {"measurement": "growth", "setting": "TK-10 renal", "result": 163, "unit": "%"}, {"measurement": "growth", "setting": "ACHN renal", "result": 110, "unit": "%"}, {"measurement": "growth", "setting": "CAKI-1 renal", "result": 134, "unit": "%"}, {"measurement": "growth", "setting": "A498 renal", "result": 109, "unit": "%"}, {"measurement": "growth", "setting": "MOLT-4 leukemia", "result": "1.53% (active)"}]}, {"smiles": "CCOC(=O)/C(=C/CC/C(C)=C/CC/C(C)=C/CCc1ccoc1)CC(=O)N1CCCCC1", "values": [{"measurement": "growth", "setting": "SK-MEL-2 melanoma", "result": "-19% (active)"}, {"measurement": "growth", "setting": "SN12C renal", "result": 47.2, "unit": "%"}, {"measurement": "growth", "setting": "UO-31 renal", "result": 25.1, "unit": "%"}, {"measurement": "growth", "setting": "TK-10 renal", "result": 63.7, "unit": "%"}, {"measurement": "growth", "setting": "ACHN renal", "result": 55.2, "unit": "%"}, {"measurement": "growth", "setting": "CAKI-1 renal", "result": 60.7, "unit": "%"}, {"measurement": "growth", "setting": "A498 renal", "result": "-20.2% (active)"}, {"measurement": "growth", "setting": "CCRF-CEM leukemia", "result": 22.7, "unit": "%"}, {"measurement": "growth", "setting": "MOLT-4 leukemia", "result": "0.624% (active)"}]}]}
